Source: PubChem BioAssay (NCI)
About 83,000 compounds went through this panel and 20% of them were active in at least one assay; those are over-represented in the sample as a whole.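 The test compound was applied at a single concentration to cells in 96-well plates for 48 hours, and percent growth was recorded.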 Active and inactive are the calls of the source. How the source made its calls: active means growth percent below 10; inactive means the rest.

What was measured:
Experiment in all cases: NCI-60 one-dose screen, 48 h (100 = growth as untreated, 0 = no growth, -100 = all killed)
Details in all cases: 10 µM
[1] = tested on: HCT-15 colon
[2] = tested on: HT29 colon
[3] = tested on: SNB-75 CNS
[4] = tested on: SNB-19 CNS
[5] = tested on: U251 CNS
[6] = tested on: PC-3 prostate
[7] = tested on: SK-MEL-5 melanoma
[8] = tested on: UACC-62 melanoma
[9] = tested on: LOX IMVI melanoma
[10] = tested on: SK-MEL-28 melanoma

Measured: growth

COc1cc(-c2nn(-c3ccc(NC(=O)NCCCNC(=O)c4ccccc4)cc3)cc2-c2ccncc2)ccc1Cl
active: [2] 3.51% | [7] -43.5%
inactive: [1] 20.3% | [3] 25% | [4] 55.8% | [5] 14.9% | [6] 19.4% | [8] 51.7% | [9] 15.1% | [10] 52.1%

O=C(COc1cccc(/C=C2\CSc3ccc(Cl)cc3C2=O)c1)c1ccc(Cl)cc1
inactive: [1] 47.9% | [2] 16.7% | [3] 74.7% | [4] 89.1% | [5] 59.9% | [6] 43.7% | [7] 86.1% | [8] 71.1% | [9] 23.8% | [10] 107%

Cc1cc(C)nc(NS(=O)(=O)c2ccc(Nc3nc4nc(NCc5ccccc5)nc(-c5ccc(O)cc5)c4c(=O)[nH]3)cc2)n1
inactive: [1] 18.5% | [2] 32.2% | [3] 48.2% | [4] 28.2% | [5] 11.9% | [8] 21.8% | [9] 23.4% | [10] 32.7%
active: [6] 1.02% | [7] 4.9%

COc1cc(/C=C/c2cc(/C=C/c3ccc(O)c(OC)c3)n(C(=O)Nc3ccc(C)cc3)n2)ccc1O
active: [2] -22.4% | [3] 9.53% | [5] 6.19% | [6] 8.08% | [7] 1.16% | [8] -0.493% | [9] 1.89%
inactive: [1] 15.2% | [4] 20.3% | [10] 13.2%

OCCn1cccn1
inactive: [1] 98.6% | [2] 104% | [3] 109% | [4] 113% | [5] 101% | [6] 100% | [7] 99% | [8] 114% | [9] 96.3% | [10] 117%

Cc1ccc(NCCNCC(C)(C)O)c2c(=O)c3ccc(Cl)cc3sc12
active: [1] -7.39% | [2] -73.1% | [5] -74.5% | [8] -66.6% | [9] -92.6% | [10] -60%
inactive: [3] 76.1% | [4] 46.2% | [6] 36.8% | [7] 44.2%

CCOC(=O)C(C)(c1ccccc1)c1ccccc1
inactive: [1] 104% | [2] 96.2% | [3] 94.2% | [4] 99.3% | [5] 104% | [6] 97.8% | [7] 108% | [8] 102% | [9] 102% | [10] 111%

CCOC(=O)c1cc(C(=O)c2ccc(F)cc2F)n2ccccc12
inactive: [1] 79.9% | [2] 77.4% | [3] 83.6% | [4] 84.3% | [5] 79.4% | [6] 75.6% | [7] 92.6% | [8] 86.4% | [9] 90.4% | [10] 115%

N#Cc1c(N)nc(-c2cc(F)cc(C(F)(F)F)c2)nc1-c1ccccc1F
inactive: [1] 67.4% | [2] 39.7% | [3] 13.6% | [4] 46.5% | [5] 19.5% | [6] 81.4% | [7] 93.6% | [8] 84% | [9] 54% | [10] 75.9%

O=C(O)c1ccc(-n2cc(CNc3ccc(Oc4ccccc4)cc3)c(-c3ccccc3)n2)cc1
inactive: [1] 72.9% | [2] 102% | [3] 81.6% | [4] 87.7% | [5] 83.3% | [6] 96% | [7] 96.8% | [8] 83.4% | [9] 90.4% | [10] 86.8%

COC1OC(COS(=O)OC)C(O)C(O)C1OS(=O)OC (stereo not given)
inactive: [1] 96.5% | [2] 103% | [3] 105% | [4] 103% | [5] 99.3% | [6] 100% | [7] 104% | [8] 107% | [9] 100% | [10] 110%

O=C(Nc1cccc2c1CCCC2)c1cc2ccccc2cc1O
active: [7] -37.8%
inactive: [1] 30.8% | [2] 90.5% | [3] 63.8% | [4] 30.1% | [5] 33.8% | [6] 12.8% | [8] 23% | [9] 27.2% | [10] 34.2%

COC(=O)CC[C@@H](C)[C@H]1CC[C@H]2[C@@H]3CC[C@@H]4C[C@H](O)CC[C@]4(C)[C@H]3C[C@H](O)[C@]12C
inactive: [1] 92.4% | [2] 89% | [3] 91.4% | [4] 105% | [5] 98.6% | [6] 67.7% | [7] 88.5% | [8] 87.2% | [9] 93.6% | [10] 118%

COc1ccc2c(c1)C(CC(=O)NN)CCC2 (stereo not given)
inactive: [1] 104% | [2] 112% | [3] 89.9% | [4] 109% | [5] 102% | [6] 100% | [7] 104% | [8] 104% | [9] 93.7% | [10] 113%

Clc1ccc(/C=C2\CCCC3C2=Nc2ccccc2NC3c2ccc(Cl)cc2)cc1 (stereo not given)
inactive: [1] 63.7% | [2] 16% | [3] 88.2% | [4] 92% | [5] 20.8% | [6] 77.3% | [7] 88.7% | [8] 74.2% | [10] 101%
active: [9] -27.5%

OCC1OC(n2ccc3c(NO)ncnc32)C(O)C1O (stereo not given)
active: [1] -37.6% | [2] -1.97% | [3] -24.2% | [4] -0.974% | [5] 0.0054% | [6] -7.72% | [7] -90.8% | [8] -88.8% | [9] -45.3% | [10] -47.5%

COc1cc(Cc2cc(-c3ccccc3)n[nH]c2=O)cc(OC)c1OC
inactive: [1] 34.5% | [2] 18.3% | [3] 55.5% | [4] 62.9% | [5] 48.7% | [6] 61.9% | [7] 50.4% | [8] 43.3% | [9] 45.5% | [10] 70%

COc1cc2c(cc1OC)C(C(CCCCCC(CCC(C)C)C1NCCc3cc(OC)c(OC)cc31)CCC(C)C)NCC2 (stereo not given)
active: [1] -100% | [2] -95.3% | [3] -99.5% | [4] -47.5% | [5] -99% | [6] -92.3% | [7] -96.4% | [8] -91.5% | [9] -100% | [10] -100%

CN(C)c1ccc(/C=N/NC(=O)c2cccc3ccccc23)c(Cl)c1
inactive: [1] 27.9% | [2] 12.9% | [3] 20.3% | [4] 52.6% | [5] 23.9% | [6] 20.3% | [7] 24.3% | [8] 46.4% | [9] 37.9% | [10] 42%

O=C(CCl)Oc1ccc(OC(=O)CCl)cc1
inactive: [1] 94.1% | [2] 99.9% | [3] 75.3% | [4] 104% | [5] 101% | [6] 89.4% | [7] 82.2% | [8] 85% | [9] 89.3% | [10] 104%

CN1C(=O)C2(Nc3cc(Cl)ccc3S2)c2cc(Cl)ccc21 (stereo not given)
inactive: [1] 76.7% | [2] 101% | [3] 69.2% | [4] 97.2% | [5] 93.2% | [6] 73.7% | [7] 84.9% | [8] 69.9% | [9] 78.8% | [10] 101%

CCOS(=O)(=O)c1c(C(C)C)cc(C(C)C)cc1C(C)C
inactive: [1] 97.2% | [2] 112% | [3] 96.8% | [4] 103% | [5] 98.6% | [6] 96% | [7] 100% | [8] 98.4% | [9] 101% | [10] 96.5%

COc1ccc2c(c1)C(=O)/C(=C/c1ccc([N+](=O)[O-])o1)O2
active: [1] -48.5% | [2] -63% | [3] 9.47% | [5] -55.1% | [7] -91.3% | [8] -89% | [9] -77.4% | [10] -71.1%
inactive: [4] 19.9% | [6] 58.9%

COc1cc2cc(Oc3ccc(NC(=O)c4ccccc4)cc3)c(C)nc2cc1OC
inactive: [1] 94.3% | [2] 104% | [3] 54.1% | [4] 98.6% | [5] 59.3% | [6] 75.4% | [7] 80.2% | [8] 95.9% | [9] 86.5% | [10] 92.9%

C/C=C/CSC(C)(C)C(=O)NC
inactive: [1] 100% | [2] 98.1% | [3] 92% | [4] 101% | [5] 104% | [6] 92.8% | [7] 101% | [8] 105% | [9] 97% | [10] 112%

CO[C@H]1CC(O[C@@H]2/C(C)=C/C[C@@H]3C[C@@H](C[C@]4(C=C[C@H](C)[C@@H](C5CCCCC5)O4)O3)OC(=O)[C@@H]3C=C(C)[C@@H](O)[C@H]4OC/C(=C\C=C\[C@@H]2C)[C@]43O)O[C@@H](C)C1O[C@H]1C[C@H](OC)[C@@H](O)[C@H](C)O1 (stereo not given in full)
active: [1] -79.2% | [2] -71.9% | [3] -66.8% | [4] -5.35% | [5] -91.2% | [6] -59.6% | [7] -97.8% | [8] -78.1% | [9] -97.3% | [10] -64.6%

CN1CCN(CC(=O)Nc2cccc(-n3cc(-c4ccncc4)c(-c4ccc(Cl)c(O)c4)n3)c2)CC1
inactive: [1] 40.5% | [3] 30.5% | [4] 55.5% | [5] 30.8% | [6] 26.6% | [7] 27.3% | [8] 48.3% | [9] 14.6% | [10] 60.8%
active: [2] 4.08%
